Test results as given in PubChem BioAssay (EPA / NIEHS).
Several values for one entry are separate records, joined by “and”; a condition that tells them apart may be missing. Equal entries are not always repeated. Activity calls are given as the source filed them. The calls were made as follows: active = hit-call score of the fitted dose curve at least 0.9, where 1 is the maximum; inactive = score below 0.9.

Columns and labels:
[1] = read-out: Interleukin 17F (IL17F), IL17F (gene 112744); assay: BSK_BT_xIL17F: BioMAP Diversity Plus: BT Assay for Interleukin 17F (IL17F) Biomarker Activity (AID 2284243); conditions: primary human B cells with PBMC
How it was run: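 Human PBMC co-cultured with B cells, compound exposure 24 h; secreted IL-17F quantified by Luminex xMAP, referenced to DMSO control. PBMC viability measured in parallel by Alamar Blue reduction.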

[2] = read-out: Actin alpha 1 (ACTA1), ACTA1 (gene 58); assay: BSK_MyoF_ACTA1: BioMAP Diversity Plus: MyoF Assay for Actin alpha 1 (ACTA1) Biomarker Activity (AID 2284244); conditions: primary human lung fibroblasts
How it was run: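 Cells were exposed to chemical for 24 h before a-SMA levels were quantified by ELISA in human lung fibroblasts. Increases were fitted against DMSO as negative control; parallel SRB staining (0.1% after 10% TCA fixation, 560 nm) assessed cytotoxicity.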

[3] = read-out: Interleukin 2 (IL2), IL2 (gene 3558); assay: BSK_BT_xIL2: BioMAP Diversity Plus: BT Assay for Interleukin 2 (IL2) Biomarker Activity (AID 2284245); conditions: primary human B cells with PBMC
How it was run: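 The BT system combines human B cells with peripheral blood mononuclear cells. Twenty-four hours after chemical dosing, secreted IL-2 was measured with xMAP bead technology, and responses were analyzed as increases over DMSO controls.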

[4] = read-out: Basic fibroblast growth factor (bFGF), FGF2 (gene 2247); assay: BSK_MyoF_bFGF: BioMAP Diversity Plus: MyoF Assay for Basic fibroblast growth factor (bFGF) Biomarker Activity (AID 2284246); conditions: primary human lung fibroblasts
How it was run: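 Chemicals are added to human lung fibroblast cultures and incubated 24 h. bFGF is then measured by ELISA, while parallel cultures receive SRB staining for total protein as a cytotoxicity check. Data are fitted upward against DMSO.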

[5] = read-out: Collagen IV, COL4A1 (gene 1282); assay: BSK_MyoF_CollagenIV: BioMAP Diversity Plus: MyoF Assay for Collagen IV Biomarker Activity (AID 2284247); conditions: primary human lung fibroblasts
How it was run: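 Human lung fibroblast system, 24 h chemical exposure. Endpoint: Collagen IV by ELISA, upward fit vs DMSO.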

[6] = read-out: Monokine induced gamma interferon (MIG), CXCL9 (gene 4283); assay: BSK_KF3CT_MIG: BioMAP Diversity Plus: KF3CT Assay for Monokine induced gamma interferon (MIG) Biomarker Activity (AID 2284248); conditions: primary human keratinocytes with fibroblasts
How it was run: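 Human keratinocyte–foreskin fibroblast co-culture; MIG measured by ELISA 24 h after chemical dosing, fitted upward versus DMSO. Cytotoxicity was assessed in parallel cultures by SRB total-protein staining read at 560 nm.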

[7] = read-out: Vascular cell adhesion molecule 1 (VCAM1), VCAM1 (gene 7412); assay: BSK_BF4T_VCAM1: BioMAP Diversity Plus: BF4T Assay for Vascular cell adhesion molecule 1 (VCAM1) Biomarker Activity (AID 2284249); conditions: primary human bronchial epithelial cells with fibroblasts
How it was run: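 Cell-surface VCAM-1 quantified by ELISA after 24 h chemical exposure of human bronchial epithelial/dermal fibroblast co-cultures, with SRB staining in parallel wells for cytotoxicity; DMSO baseline, positive-direction fitting.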

[8] = read-out: Collagen I, COL1A1 (gene 1277); assay: BSK_hDFCGF_CollagenI: BioMAP Diversity Plus: hDFCGF Assay for Collagen I Biomarker Activity (AID 2284250); conditions: primary human foreskin fibroblasts
How it was run: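 Collagen I ELISA, primary human foreskin fibroblasts, 24 h chemical exposure, DMSO = negative control/baseline, positive fitting direction.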

Measured: AC50

OCC(F)(F)OC(F)(F)C(F)(F)OC(F)(F)CO
inactive: all assays above

CCCCC(CC)COP(=O)(Oc1ccccc1)Oc1ccccc1 (stereo unspecified)
active: [1] 20 µM | [2] 8.64 µM | [3] 20 µM | [4] 12.3 µM | [5] 3.97 µM

COP(=O)(CCC(=O)NCO)OC
inactive: [6] | [8]

O=c1ssc(Cl)c1Cl
active: [1] 6.3 µM | [2] 6.24 µM | [3] 6.44 µM | [4] 11.4 µM | [5] 7.41 µM

O=S1(=O)OCC2C(CO1)C1(Cl)C(Cl)=C(Cl)C2(Cl)C1(Cl)Cl (stereo unspecified)
inactive: [2] | [4] | [5]
active: [1] 28.3 µM | [3] 20 µM

OCC(F)(F)OC(F)(F)C(F)(F)OC(F)(F)C(F)(F)OC(F)(F)CO
active: [1] 22.8 µM and 20.7 µM | [2] 20.5 µM and 30 µM
inactive: all other assays above

O=S(=O)(F)C(F)(F)C(F)(F)C(F)(F)C(F)(F)C(F)(F)C(F)(F)C(F)(F)C(F)(F)F
inactive: all assays above

COC(=O)C(F)(F)C(F)(F)OC(F)(C(F)(F)F)C(F)(F)OC(F)=C(F)F (stereo unspecified)
inactive: all assays above

COP(=O)(O)OC
inactive: [1] | [2] | [3] | [4] | [5]

CCCCOCCOP(=O)(OCCOCCCC)OCCOCCCC
inactive: [1] | [2] | [3] | [4] | [5]

N#Cc1cc([N+](=O)[O-])ccc1N
inactive: [1] | [2] | [3] | [4] | [5]

Nc1ccc([N+](=O)[O-])cc1Cl
inactive: [1] | [2] | [3] | [4] | [5]

C=CC(=O)OCC(CC)(COC(=O)C=C)COC(=O)C=C
active: [1] 1.87 µM | [2] 2.93 µM | [3] 2.34 µM | [4] 4.36 µM | [5] 2.87 µM

OCC(F)(F)OC(F)(F)C(F)(F)OC(F)(F)C(F)(F)OC(F)(F)F
active: [1] 30 µM and 22.2 µM | [2] 18.3 µM and 11.5 µM | [3] 53.9 µM and 23.4 µM | [6] 58.5 µM and 45.8 µM
inactive: all other assays above

NC(=O)C(F)(F)C(F)(F)F
inactive: all assays above

N#Cc1c(-c2ccc(Cl)cc2)[nH]c(C(F)(F)F)c1Br
inactive: [4] | [5]
active: [1] 1.63 µM | [2] 0.329 µM | [3] 10.1 µM

CC(O)C(F)(F)C(F)(F)F (stereo unspecified)
inactive: all assays above

CCCCC(CC)COC(=O)c1c(Br)c(Br)c(Br)c(Br)c1C(=O)OCC(CC)CCCC (stereo unspecified)
inactive: [1] | [2] | [3] | [4] | [5]

O=C(O)C(F)(F)C(F)(F)C(=O)O
inactive: all assays above

c1ccc2c(c1)sc1ccccc12
inactive: [1] | [2] | [3] | [4] | [5]

COP(N)(=S)OC
inactive: [1] | [2] | [3] | [4] | [5]

Cc1c([N+](=O)[O-])cc2c(c1[N+](=O)[O-])C(C)(C)CC2(C)C
active: [1] 20 µM | [3] 20 µM | [5] 5.8 µM
inactive: [2] | [4]
